The source made the active and inactive calls.
Key:
Albumin (Bos taurus) = Albumin (Bos taurus) (UniProt P02769); assay: bovine serum albumin binders on microarray, profiling panel, artefact control for SMM control protein annotation, biochemical, small-molecule microarray, Alexa647 label, 635/667 nm fluorescence (AID 1118); settings: BSA-A647 binding, fluorescence 635 nm, higher = more signal;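 note: score merges 667 nm emission intensity and signal-to-noise per printed compound spot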
[1] = small-molecule microarray binders of probe aXIP, primary screen, biochemical, NeuroSMM set, 635/667 nm fluorescence (AID 1119); settings: higher = more signal, called active from +8 up or from −8 down;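 note: probe is the protein aXip251-270 applied at 1 µg/mL to compound-printed slides; binding of probe to printed compounds measured as 667 nm fluorescence plus signal to noise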
[2] = small-molecule binders of probe aNOTCH3, primary screen, biochemical, small-molecule microarray, 635/667 nm fluorescence (AID 1120); settings: higher = more signal;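 note: probe is a biotin-tagged antibody raised against NOTCH3 rather than NOTCH3 protein; score merges spot fluorescence near 667 nm with spot signal to noise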
[3] = small-molecule binders of probe aNOTCH2, primary screen, biochemical, small-molecule microarray, 635/667 nm fluorescence (AID 1121); settings: higher = more signal;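 note: score merges feature fluorescence read at 667 nm with its signal to noise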
[4] = molecular target: Carbonic anhydrase 2 (Homo sapiens) (UniProt P00918); assay: CAII small-molecule binders, profiling panel, biochemical, small-molecule microarray, Alexa647-labelled CAII (AID 1122); settings: CAII-A647 binding fluorescence, higher = more signal
[5] = COS7 lysate on small-molecule microarray, probe aHis, 635 nm (AID 1123); settings: COS7 cell lysate, fluorescence, higher = more signal;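 note: z-score combines 667nm fluorescence intensity with signal-to-noise per printed compound spot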
[6] = compound binding in COS7 lysate, probe aLAP1, primary screen, cell lysate, small-molecule microarray (AID 1124); settings: probe aLAP1, fluorescence, higher = more signal;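 note: lysate comes from COS7 cells expressing LAP1 and is applied at 0.3 µg/mL; score merges spot fluorescence near 667 nm with signal-to-noise over triplicate slides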
Sam68 (KHDRBS1) = assay: Sam68 small-molecule binders, primary screen, biochemical, small-molecule microarray, 635 nm fluorescence (AID 1125); settings: small-molecule microarray binding, higher = more signal;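 note: score merges 667 nm channel intensity with signal to noise over triplicate slides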
[7] = tested on: Chordin-like protein 2 (CHRDL2); assay: CHRDL2 small-molecule binders, primary screen, biochemical, small-molecule microarray, 635 nm fluorescence (AID 1126); settings: small-molecule microarray binding, fluorescence 635 nm; higher = more signal;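 note: printed compound slides probed with Chrdl2 protein at 4 µg/mL for 1 h at 4 C; score merges 667 nm emission intensity with signal to noise over three replicate slides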
[8] = molecular target: Concanavalin-A (Canavalia ensiformis) (UniProt P02866); assay: ConA small-molecule binders, primary screen, artefact control for SMM control protein annotation, biochemical, small-molecule microarray, Alexa647 label, 635 nm (AID 1127); settings: ConA-A647 binding fluorescence, higher = more signal;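 note: z combines 667 nm emission intensity with signal-to-noise across three replicate slides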
[9] = anti-His antibody binders, primary screen, artefact control for SMM control protein annotation, biochemical, small-molecule microarray, 635 nm fluorescence (AID 1128); settings: anti-His Alexa647 antibody binding, higher = more signal;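 note: score merges feature fluorescence with signal-to-noise for each printed compound spot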
[10] = tested on: Human papillomavirus type 1a E7 protein (residues 1-88); assay: HPV1a E7 small-molecule binders, primary screen, biochemical, small-molecule microarray, residues 1-88, 635 nm (AID 1129); settings: small-molecule microarray binding, fluorescence 635 nm; higher = more signal
[11] = molecular target: Focal adhesion kinase 1 (Homo sapiens) (UniProt Q05397); assay: small-molecule microarray binders of FAK, primary screen, biochemical, 635/667 nm fluorescence, BSA, DTT (AID 1130); settings: PTK2 binding, 635 nm fluorescence, higher = more signal;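 note: composite of spot emission at 667 nm and signal to noise over triplicate slides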
[12] = tested on: Fibrinogen (Alexa647-labelled); assay: fibrinogen binders on compound microarrays, profiling panel, artefact control for SMM control-protein annotation, biochemical, small-molecule microarray, 635/667 nm fluorescence (AID 1131); settings: fibrinogen-A647 binding fluorescence, higher = more signal;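 note: z-score merges 667 nm fluorescence with per-spot signal-to-noise over triplicate slides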
[13] = molecular target: Follistatin (Homo sapiens) (UniProt P19883); assay: follistatin binders on small-molecule microarrays, primary screen, biochemical, small-molecule microarray, 635/667 nm fluorescence (AID 1132); settings: FST binding, 635 nm fluorescence, higher = more signal
[14] = molecular target: Fibroblast growth factor 2 (Homo sapiens) (UniProt P09038); assay: FGF2 binders on small-molecule microarrays, primary screen, biochemical, small-molecule microarray, 635/667 nm fluorescence (AID 1133); settings: small-molecule microarray binding, FGF2, fluorescence 635/667; higher = more signal
[15] = mitochondrial membrane potential change in A549 cells, profiling panel, cell-based, JC-1 fluorescence, basal, 24 h, 100 nL (AID 1138); settings: higher = more signal;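 note: A549 lung adenocarcinoma cells under basal conditions with no added stimulus; test concentration not given here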
Lefty1 = Lefty1 binders on small-molecule microarrays, primary screen, biochemical, small-molecule microarray, 635/667 nm fluorescence (AID 1139); settings: small-molecule microarray binding, fluorescence 635/667; higher = more signal
[16] = tested on: wheat germ agglutinin (Triticum aestivum), Alexa647-labelled; assay: wheat germ agglutinin binders on compound microarrays, profiling panel, artefact control for SMM control-protein annotation, biochemical, small-molecule microarray, 635/667 nm fluorescence (AID 1140); settings: WGA-A647 binding, 635 nm fluorescence, higher = more signal;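 note: score merges 667 nm feature emission with signal to noise over triplicate slides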
[17] = molecular target: Luciferin 4-monooxygenase (Photinus pyralis) (UniProt P08659); assay: firefly luciferase enzyme inhibitors, primary screen, biochemical, luminescence, purified enzyme, 2006 set (AID 1141); settings: SteadyGlo luminescence, 30 min, higher = more signal, called active from +8 up or from −8 down;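 note: cell-free assay with purified firefly luciferase at 100 ng per well in PBS; test concentration not given here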
Luciferin 4-monooxygenase (Photinus pyralis), sequence (P08659 whole entry, looked up): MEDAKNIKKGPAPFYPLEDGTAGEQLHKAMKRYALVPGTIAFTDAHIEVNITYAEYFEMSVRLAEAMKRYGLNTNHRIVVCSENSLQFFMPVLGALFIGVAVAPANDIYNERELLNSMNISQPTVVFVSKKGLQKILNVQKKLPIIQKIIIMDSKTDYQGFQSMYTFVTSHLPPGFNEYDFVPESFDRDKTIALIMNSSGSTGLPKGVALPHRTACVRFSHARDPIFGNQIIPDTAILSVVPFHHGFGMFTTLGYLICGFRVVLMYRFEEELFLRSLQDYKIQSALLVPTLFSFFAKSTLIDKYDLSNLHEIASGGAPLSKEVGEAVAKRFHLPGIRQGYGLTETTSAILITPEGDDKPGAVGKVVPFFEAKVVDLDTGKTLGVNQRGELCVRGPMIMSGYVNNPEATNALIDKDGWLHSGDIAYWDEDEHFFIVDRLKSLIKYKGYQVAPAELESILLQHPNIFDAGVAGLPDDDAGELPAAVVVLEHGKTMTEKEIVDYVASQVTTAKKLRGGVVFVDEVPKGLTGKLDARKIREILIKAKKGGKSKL

Concanavalin-A (Canavalia ensiformis), sequence (P02866 whole entry, looked up): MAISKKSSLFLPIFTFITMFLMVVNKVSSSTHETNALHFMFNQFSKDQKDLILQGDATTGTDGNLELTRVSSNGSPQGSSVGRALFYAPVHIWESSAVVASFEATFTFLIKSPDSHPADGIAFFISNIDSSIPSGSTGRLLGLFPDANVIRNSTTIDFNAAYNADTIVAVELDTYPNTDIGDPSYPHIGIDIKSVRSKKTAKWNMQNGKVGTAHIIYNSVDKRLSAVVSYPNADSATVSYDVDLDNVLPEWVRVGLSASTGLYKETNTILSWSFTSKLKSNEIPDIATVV
Follistatin (Homo sapiens), sequence (P19883 whole entry, looked up): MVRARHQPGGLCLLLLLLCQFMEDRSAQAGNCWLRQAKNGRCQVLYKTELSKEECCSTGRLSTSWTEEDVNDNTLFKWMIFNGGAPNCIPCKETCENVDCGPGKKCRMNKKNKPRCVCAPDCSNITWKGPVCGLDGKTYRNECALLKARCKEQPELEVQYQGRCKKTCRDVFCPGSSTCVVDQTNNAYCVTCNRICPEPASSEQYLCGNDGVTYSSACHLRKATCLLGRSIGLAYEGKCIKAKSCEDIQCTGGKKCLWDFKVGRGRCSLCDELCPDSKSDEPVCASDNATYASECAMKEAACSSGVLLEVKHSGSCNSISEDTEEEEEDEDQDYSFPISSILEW
Focal adhesion kinase 1 (Homo sapiens), sequence (Q05397 whole entry, looked up): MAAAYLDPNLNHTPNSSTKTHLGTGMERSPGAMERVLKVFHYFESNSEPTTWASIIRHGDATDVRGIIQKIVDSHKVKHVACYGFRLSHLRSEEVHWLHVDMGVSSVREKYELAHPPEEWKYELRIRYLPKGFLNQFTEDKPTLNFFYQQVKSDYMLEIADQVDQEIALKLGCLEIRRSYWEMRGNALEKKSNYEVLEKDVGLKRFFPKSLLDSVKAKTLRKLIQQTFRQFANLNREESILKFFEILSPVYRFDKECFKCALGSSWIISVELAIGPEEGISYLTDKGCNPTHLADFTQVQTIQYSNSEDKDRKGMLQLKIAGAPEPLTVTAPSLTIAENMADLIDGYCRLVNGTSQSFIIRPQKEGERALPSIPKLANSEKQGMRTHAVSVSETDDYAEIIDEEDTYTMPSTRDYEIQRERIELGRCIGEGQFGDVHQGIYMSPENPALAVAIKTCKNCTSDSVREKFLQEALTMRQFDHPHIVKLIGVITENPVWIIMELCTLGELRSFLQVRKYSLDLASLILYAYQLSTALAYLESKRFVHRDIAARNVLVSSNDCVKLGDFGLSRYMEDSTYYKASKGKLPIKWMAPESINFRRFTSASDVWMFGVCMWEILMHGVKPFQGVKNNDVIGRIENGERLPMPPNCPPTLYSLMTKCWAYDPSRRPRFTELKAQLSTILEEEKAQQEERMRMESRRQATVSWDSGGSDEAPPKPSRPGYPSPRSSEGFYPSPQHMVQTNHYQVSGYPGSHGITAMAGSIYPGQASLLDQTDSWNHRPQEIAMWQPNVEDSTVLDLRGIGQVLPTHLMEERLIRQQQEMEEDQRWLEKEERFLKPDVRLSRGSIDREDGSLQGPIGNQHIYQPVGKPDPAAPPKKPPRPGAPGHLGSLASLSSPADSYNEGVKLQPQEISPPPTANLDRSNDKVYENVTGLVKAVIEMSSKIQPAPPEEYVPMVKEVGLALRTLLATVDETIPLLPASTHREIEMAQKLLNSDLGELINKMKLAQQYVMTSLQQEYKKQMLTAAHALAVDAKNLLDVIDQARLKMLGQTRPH
Fibroblast growth factor 2 (Homo sapiens), sequence (P09038 whole entry, looked up): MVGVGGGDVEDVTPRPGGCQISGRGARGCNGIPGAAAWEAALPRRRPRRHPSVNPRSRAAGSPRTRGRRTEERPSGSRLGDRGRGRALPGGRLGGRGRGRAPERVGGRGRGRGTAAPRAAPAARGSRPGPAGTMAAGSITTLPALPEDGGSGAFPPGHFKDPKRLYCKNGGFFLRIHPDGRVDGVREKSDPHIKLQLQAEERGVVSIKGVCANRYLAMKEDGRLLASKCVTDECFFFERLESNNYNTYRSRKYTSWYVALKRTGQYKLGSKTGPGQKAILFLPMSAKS
Albumin (Bos taurus), sequence (P02769 whole entry, looked up): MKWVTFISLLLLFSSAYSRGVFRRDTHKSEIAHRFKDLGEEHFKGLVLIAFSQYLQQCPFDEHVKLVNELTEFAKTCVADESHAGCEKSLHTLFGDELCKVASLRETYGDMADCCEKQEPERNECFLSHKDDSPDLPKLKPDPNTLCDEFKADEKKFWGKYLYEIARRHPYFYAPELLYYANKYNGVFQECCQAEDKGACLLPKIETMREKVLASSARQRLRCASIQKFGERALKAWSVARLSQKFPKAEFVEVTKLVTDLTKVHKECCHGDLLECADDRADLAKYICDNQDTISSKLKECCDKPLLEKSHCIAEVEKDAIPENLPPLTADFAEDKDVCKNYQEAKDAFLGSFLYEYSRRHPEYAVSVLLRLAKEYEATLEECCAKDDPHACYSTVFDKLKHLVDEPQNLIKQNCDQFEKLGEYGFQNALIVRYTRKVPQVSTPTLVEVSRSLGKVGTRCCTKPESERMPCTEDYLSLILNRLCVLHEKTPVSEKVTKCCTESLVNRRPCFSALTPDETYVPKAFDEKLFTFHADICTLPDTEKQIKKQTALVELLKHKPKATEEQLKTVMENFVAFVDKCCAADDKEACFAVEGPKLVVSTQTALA

SMILES | composite z-score (Albumin (Bos taurus)) | composite Z-score [1] | composite z-score [2] | composite z-score [3] | composite z-score [4] | composite z-score [5] | composite z-score [6] | composite z-score (Sam68 (KHDRBS1)) | composite z-score [7] | composite z-score [8] | composite z-score [9] | composite z-score [10] | composite z-score [11] | composite z-score [12] | composite z-score [13] | composite z-score [14] | z-score [15] | composite z-score (Lefty1) | composite z-score [16] | z-score [17]
CC[C@H]1C2=C3C(CC[C@H]4C(OCc5ccc(F)cc5C(F)(F)F)OC[C@](C)([C@@H]34)N(C(=O)OC(C)(C)C)C2)C(COC(C)=O)C1COC(C)=O (stereo not given in full) | 0.761 | -0.0238 (inactive) | 0.335 | 0.173 | 0.345 | 2.76 | 0.2 | 1.29 | -1.23 | 0.957 | 1.3 | 1.17 | 0.178 | 0.945 | 0.165 | -1.19 | 1.74 | -0.256 | 0.509 | 1.17 (inactive)
C=CCNC(=O)[C@H]1[C@@H]2C(=O)O[C@@H](c3ccccc3)[C@@H](c3ccccc3)N2[C@@H](c2ccc(O)cc2)[C@]12C(=O)Nc1ccccc12 | -0.118 | -0.139 (inactive) | -0.278 | -0.0681 | 0.331 | 0.45 | 0.219 | 1.07 | -0.21 | 0.872 | 0.809 | 0.642 | -0.176 | 0.13 | 0.719 | 0.757 | 0.914 | -0.319 | -0.496 | -1.57 (inactive)
COC(=O)C[C@H]1O[C@]2(C(=O)N(C)c3ccccc32)[C@@H](C)[C@@H]1[Si](C)(C)c1ccccc1 | -0.0967 | -0.142 (inactive) | 0.16 | -0.171 | 0.288 | 0.198 | 0.216 | 0.898 | 0.816 | 0.593 | 0.83 | 0.941 | 0.764 | 0.794 | 1.05 | 0.856 | 0.186 | 0.966 | 0.219 | 1.24 (inactive)
C=CCOC(=O)[C@@H]1[C@H]2C(=O)O[C@H](c3ccccc3)[C@H](c3ccccc3)N2[C@H](c2ccc(OCCOC(=O)[C@H]3C[C@H]4C(=O)N[C@@H](CCCCN(C)C)C(=O)N4[C@H]3c3cccc(OCCO)c3)cc2)[C@@]12C(=O)Nc1ccccc12 | 0.172 | 0.597 (inactive) | -0.2 | 0.0018 | 0.656 | 0.668 | 0.781 | 0.846 | 0.0523 | 0.682 | 2.06 | -0.246 | 0.0815 | 0.498 | 0.519 | 0.382 | -0.407 | -0.0986 | 0.517 | 0.892 (inactive)
C#CCN(C(=O)OC(C)(C)C)[C@H](CO)c1ccccc1 | 0.632 | 0.32 (inactive) | -0.0043 | -0.146 | 0.0604 | 0.125 | 0.183 | 0.689 | 0.105 | 0.0388 | 0.137 | 0.266 | 0.0987 | -0.0218 | -0.0032 | 0.579 | -0.766 | 0.543 | -0.174 | 0.978 (inactive)
COC(=O)[C@@]1(Cc2ccccc2)[C@H]2c3cc(C(=O)N(C)C)n(CCF)c3C[C@H]2CN1C(=O)c1ccccc1 | 1.11 | 0.507 (inactive) | 0.62 | 0.334 | 0.531 | 3.26 | 1.08 | 0.302 | -0.927 | 0.517 | 2.32 | 0.728 | 0.326 | 0.339 | 0.0139 | -0.551 | 0.551 | -0.773 | 0.969 | 1.02 (inactive)
CC(C)(C)OC(=O)CC[C@@]1(C(=O)N2CCOCC2)N=C(c2ccc(OCCCO)cc2)O[C@@H]1c1ccccc1CN=[N+]=[N-] | 0.966 | 1.31 (inactive) | 0.144 | 0.23 | 0.829 | 3.77 | 0.86 | 1.29 | -0.406 | 1.09 | 3.27 | 1.26 | 0.855 | 0.949 | 1.4 | 1.76 | 0.193 | -0.271 | 0.898 | -1.2 (inactive)
C=C(C(=O)CC[C@H](OC(=O)c1ccccc1-c1ccccc1C(=O)O)c1ccc(OCCO)cc1)C(C)C | 0.816 | -0.691 (inactive) | 0.0282 | -0.106 | 0.59 | 1.61 | -0.284 | 0.884 | -0.0766 | 0.708 | 0.547 | 1.16 | 0.124 | 0.981 | 0.901 | 0.726 | -0.45 | 0.64 | 0.189 | -1.35 (inactive)
C=C(C(=O)CC[C@@H](OC(=O)c1ccccc1-c1ccccc1C(=O)O)c1cccc(OCCO)c1)C(C)C | -0.757 | -0.88 (inactive) | 0.107 | -0.0402 | 0.555 | 0.139 | 1.2 | 0.152 | 1.26 | -0.539 | 0.256 | -0.481 | -0.285 | -0.0661 | 1.53 | 1.54 | 0.282 | 1.69 | 0.58 | -1.62 (inactive)
CCOC(=O)C1=CCC(c2ccncc2)N(S(=O)(=O)c2ccc(C)cc2)C1 (stereo not given) | 0.924 | 0.525 (inactive) | 0.191 | -0.0621 | 0.702 | 2.6 | 1.05 | 1.3 | 0.192 | 0.786 | 0.871 | 1.25 | 1.5 | 1.01 | 0.844 | 0.454 | -0.497 | 0.353 | 0.829 | -0.786 (inactive)
COCCOC(=O)N1C(=O)[C@@]2(c3cc(C#CCNC(N)=O)ccc31)[C@H](C(=O)N1CCN(c3ncccn3)CC1)[C@H]1C(=O)O[C@H](c3ccccc3)[C@H](c3ccccc3)N1[C@@H]2c1ccc(O)cc1 | 0.526 | -0.453 (inactive) | -0.457 | -0.292 | 0.371 | -0.864 | 0.555 | -0.396 | -0.956 | -0.785 | -0.031 | -0.937 | -0.305 | -1 | -0.974 | -0.623 | 0.284 | -1.19 | 0.0548 | 0.0121 (inactive)
